Compounds with a hit are over-represented: about 3.5% of the library has one in this group of screens.
Autofluor counter = counter-screen for toxin protease inhibitors: compound fluorescence. compound autofluorescence counterscreen, microsphere flow cytometry; stronger effect = higher value. fluorescence intensity (concentration not given with the values). 360,000 compounds, 3.1% hits; in the data active = fluorescence intensity above about 16000; inconclusive = no clear call, values can overlap the other calls
Anthrax LF prot = Bacillus anthracis LF protease inhibitors, primary screen, biochemical, multiplex microsphere, MLPCN library; inhibition, % at 10 µM; AID 588501, 2011; multiplex microsphere protease cleavage assay; 360,000 compounds, 0.12% hits; Lethal factor (Bacillus anthracis), P15917
Target sequence (P15917 whole entry, looked up): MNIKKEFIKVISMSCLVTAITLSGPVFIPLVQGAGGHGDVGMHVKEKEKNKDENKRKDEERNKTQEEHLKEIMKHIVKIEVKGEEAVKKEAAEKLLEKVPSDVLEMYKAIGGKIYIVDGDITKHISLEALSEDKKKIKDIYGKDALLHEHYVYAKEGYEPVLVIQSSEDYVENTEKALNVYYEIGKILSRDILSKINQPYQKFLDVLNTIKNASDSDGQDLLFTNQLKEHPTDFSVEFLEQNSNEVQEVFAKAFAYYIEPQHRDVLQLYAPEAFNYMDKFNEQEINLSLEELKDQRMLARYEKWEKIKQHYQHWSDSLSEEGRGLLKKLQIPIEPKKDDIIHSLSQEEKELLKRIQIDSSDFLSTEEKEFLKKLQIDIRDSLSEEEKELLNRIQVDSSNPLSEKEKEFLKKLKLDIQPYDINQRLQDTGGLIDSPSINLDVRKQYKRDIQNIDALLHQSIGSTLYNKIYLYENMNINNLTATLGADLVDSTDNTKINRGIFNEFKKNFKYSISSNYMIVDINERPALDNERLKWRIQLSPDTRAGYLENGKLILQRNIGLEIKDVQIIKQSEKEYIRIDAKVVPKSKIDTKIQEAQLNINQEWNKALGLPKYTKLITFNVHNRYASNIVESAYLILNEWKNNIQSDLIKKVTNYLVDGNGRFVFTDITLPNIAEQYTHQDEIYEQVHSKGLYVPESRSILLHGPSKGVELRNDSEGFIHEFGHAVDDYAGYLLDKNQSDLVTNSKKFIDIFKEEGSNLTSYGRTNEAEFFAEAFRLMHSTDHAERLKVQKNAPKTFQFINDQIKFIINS
BoNT A protease = BoNT/A light chain protease inhibitors, primary screen, biochemical, flow cytometry, MLPCN library. Botulinum neurotoxin type A light chain protease (Clostridium botulinum A str. ATCC 3502). 360,000 compounds, 0.17% hits. multiplex microsphere protease substrate cleavage. inhibition, % at 10 µM
BoNT-F LC inh = BoNT/F light chain protease inhibitors, primary screen, biochemical, flow cytometry, MLPCN library | inhibition, % at 10 µM | Botulinum neurotoxin type F light chain protease (Clostridium botulinum) | 360,000 compounds, 0.22% hits | Multiplex microsphere protease cleavage assay | AID 588497, 2011; in the data active = inhibition above about 35%, passing the limit was not always enough; inconclusive = no clear call, values can overlap the other calls
Of the large screens only hits and unclear results are named; the others gave an inactive call. Rule as the data show it, unless noted: active = inhibition above about 30%; inconclusive = no clear call, values can overlap the other calls; inactive = below that.

COc1ccc(Cl)cc1NC(=O)Nn1cnnc1	Autofluor counter 16503
O=C(Oc1cccnc1)c1cc(S(=O)(=O)N2CCOCC2)ccc1Cl	none
O=C1NC(N2CCOCC2)=N/C1=C/c1ccc2c(c1)OCO2	none
COc1ccc2c(C)cc(SCC(=O)N3CCOCC3)nc2c1	BoNT-F LC inh 36
O=C(CSc1nnc(-c2ccccc2)n1Cc1ccccc1)N1CCOCC1	none
Cc1nc2ccccc2c2oc(C(=O)NCCN3CCCCC3C)cc12 (stereo not drawn)	none
S=C(NC1CCCCC1)N1CCN(c2ncccn2)CC1	none
CCOC(=O)c1oc2cccc(O)c2c1CN(Cc1ccccc1)C(C)=O	Autofluor counter 20279, BoNT A protease inconclusive
CC(C)OC(=O)CSc1nnc(-c2cnccn2)n1-c1ccc(Cl)cc1	Autofluor counter 21757, BoNT A protease inconclusive
CCc1sc(NS(C)(=O)=O)nc1-c1ccccc1	Autofluor counter 23262
COc1ccc(NC(=O)N2CC(C)OC(C)C2)cc1OC (stereo not drawn)	Autofluor counter 24184
COc1cccc(N2CN(CCc3ccccc3)CNC2=S)c1	Anthrax LF prot inconclusive, BoNT-F LC inh 50
Cc1ccccc1NC1=NC(=S)N(CC(N)=O)C12CCOC(C)(C)C2 (stereo not drawn)	BoNT-F LC inh 45.3
CN(C)c1ccc(NC(=O)Nc2ccc3c(c2)c(=O)n(C)n3Cc2ccc(Cl)cc2)cc1	none
Nc1oc2ccc(F)cc2c(=O)c1C=O	none
Cc1ccnc(SCC(=O)N2CCN(c3cccc(Cl)c3)CC2)n1	none
CC1=CC2=C(OC1N(C)C)c1cccc3cccc(c13)C2=O (stereo not drawn)	Autofluor counter 21836
O=C1Nc2ccccc2OC1CC(=O)N1CCN(c2cccc(C(F)(F)F)c2)CC1 (stereo not drawn)	Autofluor counter 21735
COCCNC(=O)c1cc(-c2cccnc2)nc2ccc(Br)cc12	Autofluor counter 23362
Cc1cc(=O)[nH]c(SCCCOc2ccc(F)cc2)n1	Autofluor counter 23808
Cc1cccn2c(=O)c(C=O)c(N3CCCCCC3)nc12	Autofluor counter 19642
Nc1c(-c2ccccc2)n[nH]c1-c1ccccc1	Autofluor counter 23500, BoNT A protease inconclusive
Cn1c(=O)c2c(ncn2CC(=O)Nc2ccccc2)n(C)c1=O	none
Cc1cccc(NC(=O)c2c(O)c3ccccc3[nH]c2=O)c1	none
Cc1cc(C(=O)OCC(=O)NC(C)(C)C)c2ccccc2n1	Autofluor counter 16530, BoNT A protease inconclusive
Cc1noc(C)c1C(=O)N1CCN(CCc2ccccc2)CC1	Autofluor counter 24658, BoNT A protease inconclusive
COC(=O)C(Nc1ccccc1Cl)(c1cc(C)c(O)c(C)c1)C(F)(F)F (stereo not drawn)	none
CN(C)/C(CN1CCOCC1)=C1\N=C(c2ccccc2)OC1=O	Autofluor counter 23718
Cn1c(=O)c2c(ncn2CCN(CCO)Cc2ccccc2)n(C)c1=O	Autofluor counter 20125
COc1cc(NC(=O)c2cc(-c3cccnc3)nc3ccc(Br)cc23)cc(OC)c1	none
CC(C)(C)C(=O)N1CCN(c2nc3ccccc3s2)CC1	none
O=C(COc1ncnc2sccc12)Nc1cccc(S(=O)(=O)N2CCOCC2)c1	none
CSc1ncc(C(=O)Nc2ccccc2C)c(C)n1	none
CC(NC(=O)/C=C/c1cnc2ccccc2n1)C12CC3CC(CC(C3)C1)C2 (stereo not drawn)	none
O=C(Nc1cccnc1)c1ccccc1-c1nc(-c2ccccc2F)no1	Autofluor counter 21936
CCn1nccc1C(=O)Nc1cc(Cl)ccc1Cl	none
Cc1cc(NC(=O)C(C)Sc2nc(-c3ccccc3)cc(=O)[nH]2)no1 (stereo not drawn)	none
CC(Oc1ccccc1)c1ccnn1S(=O)(=O)c1ccccc1 (stereo not drawn)	none
CC(C)C(NC(=O)c1cccs1)C(=O)NC1=NCCS1 (stereo not drawn)	Autofluor counter 21605, BoNT A protease inconclusive
CCCc1cc(Nc2cccc(OCC)c2)n2ncnc2n1	none
CCC(Cc1ccccc1)NS(=O)(=O)c1c(C)nc2scc(C)n2c1=O (stereo not drawn)	none
COc1ccc(C(=O)CCc2nc3ccccc3s2)cc1	none
O=C(c1cccnc1)N1CCN(S(=O)(=O)c2ccc3ccccc3c2)CC1	Autofluor counter 16645
N#CCC1c2ccccc2CCN1C(=O)Nc1ccc(C(F)(F)F)cc1 (stereo not drawn)	Autofluor counter 16726
CC(C)(C)OC(=O)n1cc(/C=N/NC(=O)c2ccco2)c2ccccc21	none
Cc1cc(C)cc(-n2ncc3c2CCCC3NC(=O)c2ccccc2N2CCOCC2)c1 (stereo not drawn)	none
CC(C)NC(=O)Nc1ccc2c(c1)C(=O)N([C@H](C)CO)C[C@H](C)[C@@H](CN(C)C(=O)NC(C)C)O2	none
Cc1cccn2cc(-c3ccc(F)cc3)nc12	Autofluor counter 23835
CCCCC[C@@H](C)N1C[C@H](COCc2ccccc2)Oc2cc(N3CCC[C@H]3CO)ccc2S1(=O)=O	none
CC(CC(=O)O)CC(=O)Nc1ccccc1C(=O)O (stereo not drawn)	Autofluor counter 22711
COc1ccc(NC(=O)CSc2nnc(-c3ccccn3)n2-c2ccccc2)cc1OC	Autofluor counter 20651
Cc1ccccc1C(=O)Nc1ccc(S(=O)(=O)Nc2onc(C)c2C)cc1	none
O=C(CSc1nnc(-c2ccc(S(=O)(=O)N3CCCC3)cc2)o1)NCC1CCCO1 (stereo not drawn)	none
Cc1ccc(NC(=O)c2ccc3c(c2)N(CC(=O)N2CCCCC2)C(=O)C(C)(C)O3)cc1	Autofluor counter 23135
CCOc1ccc2nc(N3CCOCC3)nc(C)c2c1	none
CC(=O)Nc1ccc(S(=O)(=O)NCC(=O)OCC(=O)NCc2ccco2)cc1	none
CCOC(=O)CC(=O)CSc1nc(C)cc(C)c1C#N	none
Fc1ccc2c(c1)[C@H]1OCC[C@H]1[C@@H](c1ccco1)N2	Autofluor counter 23934
Cc1ccc(S(=O)(=O)N/N=C/c2ccc(C#N)cc2)cc1	BoNT-F LC inh inconclusive
Cc1cc(Br)ccc1OCC(=O)N(Cc1nc(-c2ccccc2)no1)C(C)C	Autofluor counter 20443
CC(Oc1ccc2oc(-c3ccccc3)c(C(=O)O)c2c1)C(=O)O (stereo not drawn)	Autofluor counter 16623
COc1ccccc1-n1c(SCC(=O)N2CCOCC2)nc(O)cc1=O	none
Cn1ncc([N+](=O)[O-])c1C(=O)Nc1ccn(Cc2ccccc2F)n1	Autofluor counter 24402
CCOc1ccccc1-n1c(SCC(=O)NC)nnc1-c1ccco1	Autofluor counter 17639
O=C(NCc1ccco1)c1cc2n(n1)C(C(F)(F)F)CC(c1ccc(Cl)c(Cl)c1)N2 (stereo not drawn)	Autofluor counter 17695
Cc1cccc(NC(=O)Nc2ccccc2)n1	none
NNC(=O)c1cn2ccccc2n1	Autofluor counter 19411, BoNT A protease inconclusive
Cc1ncsc1C(=O)N1N=C2/C(=C/c3ccc(N4CCOCC4)cc3)CCCC2C1c1ccc(N2CCOCC2)cc1 (stereo not drawn)	Autofluor counter 24267
COCCN(C(=O)c1csnn1)C(C(=O)NC1CCCCC1)c1cccs1 (stereo not drawn)	none
Cc1ccc(NC(=O)NC2(C(=O)NCc3ccco3)CCCCC2)cc1	none
NC(c1cccc(F)c1)c1nc(-c2ccc(Cl)cc2)cs1 (stereo not drawn)	none

Screening data: PubChem BioAssay, NMMLSC
